High-throughput results (PubChem)
NSD2 inh: NSD2 (human) methyltransferase inhibition. inhibition, % at 12.5 µM. NSD2 peptide methylation, AlphaScreen, 120 min. AID 743445. actives 0.54% (n = 310,000); in the data active = inhibition above about 50%
Glyco luc inh: N-linked glycosylation inhibition. D54 ERlucT glycosylation luciferase reporter, 24 h; percent of 100 nM tunicamycin response. actives 0.23% (n = 360,000). AID 588692. reporter increase, % at 12.5 µM;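 active = mean luciferase reporter signal, scaled so untreated is 0 and the glycosylation-blocking control 100, at or above a set limit in every replicate; inconclusive = mean reaches the limit but not every replicate does; inactive = mean below the limit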;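 also: luciferase carries N-glycosylation sites so blocking glycosylation raises the light; 0% = median of neutral control wells and 100% = median of 100 nM tunicamycin wells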
SUMO Mot1 rescue: inhibitors of SUMOylation pathway: yeast Mot1-301 growth rescue | S. cerevisiae Mot1-301 growth rescue, ATP luminescence, 38.5C; percent above DMSO median, 100 means doubled | growth rescue, % at 18.8 µM | actives 1% (n = 320,000);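 active = every valid replicate shows activation above 250% relative to neutral control wells; inactive = the rest, any valid replicate at or below 250%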;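 also: OY570 slx delta 5 strain wells were the positive control but not used for scaling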
ALR H2O2 inh: inhibitors of human sulfhydryl oxidase ALR. actives 3.8% (n = 290,000). P55789. AID 485317. inhibition, % (test concentration not listed). purified ALR, DTT oxidation, H2O2 HRP-luminol luminescence;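 active = mean replicate inhibition above about 79%, with every replicate also reaching it, limit read from the data; inconclusive = only one of the two criteria met; inactive = mean below limit and not every replicate reaching it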
Target sequence (P55789 whole entry, looked up): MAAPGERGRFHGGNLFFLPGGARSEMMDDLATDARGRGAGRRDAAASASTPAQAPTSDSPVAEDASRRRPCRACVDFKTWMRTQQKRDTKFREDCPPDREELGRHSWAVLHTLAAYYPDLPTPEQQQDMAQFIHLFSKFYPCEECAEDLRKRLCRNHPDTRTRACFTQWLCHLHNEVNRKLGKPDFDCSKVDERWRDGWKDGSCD
CASP6 VEID inh: blocks human caspase-6 cleavage activity. actives 0.53% (n = 350,000). purified caspase-6, Z-VEID-R110 cleavage fluorescence. inhibition, % at 12.5 µM. AID 686996. P55212;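 active = mean inhibition across replicates at least about 35%, with every replicate also reaching that limit, limit read from the data; inconclusive = only one of the two criteria met; inactive = neither criterion met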;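 also: 0% = median of neutral control wells and 100% = no fluorescence left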
Target sequence (P55212 24-179 limits assumed): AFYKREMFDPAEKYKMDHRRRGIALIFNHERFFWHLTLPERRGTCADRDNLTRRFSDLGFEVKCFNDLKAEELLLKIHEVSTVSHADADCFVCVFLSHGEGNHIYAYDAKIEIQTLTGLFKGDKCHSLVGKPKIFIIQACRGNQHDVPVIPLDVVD
Target sequence (P55212 194-293 limits assumed): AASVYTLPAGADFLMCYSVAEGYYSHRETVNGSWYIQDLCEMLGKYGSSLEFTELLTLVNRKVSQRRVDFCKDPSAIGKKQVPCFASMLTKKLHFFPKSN
CDK5 inh: blocks human CDK5/p35 kinase activity; inhibition, % at 10 µM; Q00535+Q15078; Recombinant CDK5/p35, ADP-Glo luminescence, 60 min; AID 488839; actives 0.01% (n = 330,000);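 active = highest replicate inhibition of at least 50% and at least 75% of replicates reaching 50%; inconclusive = only one of the two criteria met; inactive = both criteria failed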;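 also: plate controls were DMSO neutral control for no effect and GW8510 at 10 µM for full effect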
Numbers without * were called inactive; i = inactive; ? = inconclusive; . = no result shown; + = active, no number. In the library only some 3.9% were active in any assay of this set; here they are far more common.

SMILES	NSD2 inh	Glyco luc inh	SUMO Mot1 rescue	ALR H2O2 inh	CASP6 VEID inh	CDK5 inh
COCCN(C(=O)CCl)C(C(=O)NC1CCCCC1)c1ccccc1C (stereo unspecified)	0.9	30.5*	258.8	-3.1	6.9	-0.3
CCc1nc(Nc2ccc(O)cc2)c2oc3ccccc3c2n1	-0.6	12.9	-2.4	92.9*	-0.8	-0.1
COc1cccc(CN(C)C[C@@H]2OCc3cn(nn3)CCCC(=O)N([C@H](C)CO)C[C@@H]2C)c1	.	.	.	.	0.4	.
C/C(=N\Nc1cccc(Cl)c1)c1ccncc1	7.6	-3.2	i	99.5*	0.1	1.3
O=C(c1ccccc1)c1ccc(O)c(O)c1O	.	0.7	.	.	73.4*	0.4
C[C@@H]1CCCCO[C@@H](CN(C)C)[C@H](C)CN([C@H](C)CO)C(=O)c2cc(NS(=O)(=O)c3cccs3)ccc2O1	.	.	.	.	-0.7	.
O=C(CSc1nc2ccccc2s1)NC1CCCC1	-0.3	2.2	-3.8	99.3*	-0.5	0.9
C/C(=N\O)c1ccc2c3c([nH]c2c1)CCCC3	3.7	-3.4	53.4	97.4*	.	-0.1
CC(C)(C)NC(=O)C(=O)NN=C1CCCCCCCCCCC1	-3.1	-0.2	27.7	-3.8	60.4*	1.3
CC(C)NC(=O)N(C)C[C@H]1Oc2c(NC(=O)Nc3ccc(F)cc3)cccc2C(=O)N([C@H](C)CO)C[C@H]1C	.	.	.	.	-1.8	.
COc1ccc(CN(C)C[C@@H]2Oc3ccc(NC(=O)c4ccncc4)cc3CC(=O)N([C@@H](C)CO)C[C@@H]2C)cc1	.	.	.	.	-2.3	.
CCC(=O)N1CCc2cc(S(=O)(=O)CCC(=O)Nc3ccc(F)c(F)c3)ccc21	18.1	-0.4	-6.0	97.8*	.	1.8
CCCNC(=O)[C@@H]1[C@@H](CO)[C@@H]2Cn3c(ccc(-c4cccc(F)c4)c3=O)[C@H]1N2Cc1ccccc1F	.	.	.	.	-1.4	.
CC(C)CCOc1cccc(OCC(=O)Nc2ccncc2)c1	-1.6	1.8	317.1*	.	4.0	1.8
Cc1cccn2cc(-c3ccc(F)cc3)nc12	0.2	-16.2	-6.4	96.2*	.	1.7
Cc1cc(C)c2nc(NC(=O)c3ccc([N+](=O)[O-])o3)sc2c1	0.6	16.2	1.9	-4.6	-2.3	0.5
Cc1ccccc1NC(=O)C(=O)NCC1CCCN1S(=O)(=O)c1cccs1 (stereo unspecified)	-1.3	-2.3	11.9	-20.7	0.0	0.5
Cc1ccc(/C=N/NC(=O)CSc2nc3ccccc3n2C)s1	-0.4	3.3	16.2	88.6*	.	-0.3
O=c1cc(-c2ccc(O)cc2)oc2cc(O)c(C3OC(CO)C(O)C(O)C3O)c(O)c12 (stereo unspecified)	.	24.6	2.2	?	37.1*	2.2
COC(=O)c1ccccc1Oc1ccc(NC(=O)c2ccco2)cc1	1.0	4.0	7.0	-1.1	1.9	1.3
C=CCNC(=O)COc1ccccc1C#N	-0.6	1.8	18.2	-1.7	52.3*	3.7
O=C(O)CN1C(=O)/C(=C\c2cccc(OCc3ccc(Cl)cc3Cl)c2)SC1=S	33.7	-0.8	104.8	98.5*	59.8*	-1.2
Cc1cccc(-n2c(Cc3ccccc3)n[nH]c2=S)c1	0.5	-0.5	26.3	5.2	1.2	-0.5
CC1CCCCN1C(=O)CSCC(=O)Nc1nc(-c2cccs2)cs1 (stereo unspecified)	.	0.8	2.5	2.9	-0.1	0.1
NNc1ccc([N+](=O)[O-])c2[nH][nH]c(=O)c12	.	-2.6	.	.	94.2*	.
SMILES	NSD2 inh	Glyco luc inh	SUMO Mot1 rescue	ALR H2O2 inh	CASP6 VEID inh	CDK5 inh
COc1cc(/C=C/C(=O)c2ccc(Cl)s2)cc(OC)c1O	12.1	?	-27.0	67.3	.	-1.7
O=C(O)CC(SCC(=O)Nc1ccc(S(=O)(=O)N2CCCC2)cc1)C(=O)O (stereo unspecified)	-8.4	1.1	-7.5	99.5*	2.9	-8.0
Oc1ccc(N=Cc2cc(Br)c(N3CCOCC3)o2)cc1	10.3	2.2	7.1	86.5*	9.8	-2.4
C=C(C)Cc1c(C)c(C#N)c2nc3ccccc3n2c1NCCCN(C)C	0.0	37.6*	-3.2	2.1	-1.5	.
COc1ccc(C(=O)N2CCN=C2SCc2cccnc2)c(OC)c1	.	-0.3	289.3	99.7*	-1.0	0.2
O=C(NC1CCN(C(=O)N2c3ccccc3Sc3ccccc32)CC1)c1ccccc1Cl	-1.5	-4.0	-1.2	1.8	.	3.6
O=C(C1CCCC1)N1CCCC(Nc2ccc(F)cc2)C1 (stereo unspecified)	0.1	-1.7	1.1	98.7*	1.0	1.2
COc1cc2c(c(OC)c1)C(c1ccncc1)CC(=O)N2 (stereo unspecified)	.	2.4	13.8	-6.0	-0.9	-1.6
NC1=NC(=O)/C(=C/c2cn(CCC(=O)O)nc2-c2ccc(Cl)cc2)S1	2.0	1.8	-10.3	98.1*	4.7	-1.4
C/C(=N\Nc1ccc(Cl)cc1)c1ccccn1	2.2	0.3	64.4	99.7*	.	-1.3
Cc1cccc(N2C(=O)C(O)=C(C(=O)c3cccs3)C2c2ccc(C(C)C)cc2)n1 (stereo unspecified)	5.2	0.7	20.2	98.0*	0.3	0.2
COc1cccc(C#Cc2cnc3c(c2)C(=O)N([C@H](C)CO)C[C@@H](C)[C@H](CN(C)C(=O)C2CC2)O3)c1	.	.	.	.	-0.8	.
Oc1ccc(Br)cc1-c1nc2cnccn2c1NC1CCCC1	.	-8.9	16.6	94.4*	.	3.4
CCn1c2ccccc2c2cc(NC(=O)CSc3nnc(C4CC4)n3Cc3ccco3)ccc21	3.1	2.9	-28.1	97.6*	.	1.4
Cc1nc(SCC(=O)Nc2ccc(N3CCOCC3)cc2)nc(C)c1C	-3.6	1.2	-1.5	.	.	0.7
COC(CNC(=O)c1ccc2c3c(onc13)-c1ccccc1C2=O)OC	.	1.7	-11.3	-6.3	49.8*	0.5
COc1cccc(CNC(=O)C[C@H]2C=C[C@@H](NS(=O)(=O)c3ccccc3OC)[C@H](CO)O2)c1	.	.	.	.	-0.8	.
COC1=C(Nc2ccc(O)cc2)C(=O)c2ccccc2C1=O	46.2	-1.4	1.1	98.7*	14.1	5.3
COc1ccc2c3c(n(C)c2c1)[C@@H](CO)N(C(C)=O)CC31CN(C(=O)c2cnccn2)C1	.	.	.	.	1.1	.
CC(C)N=C(Nc1cccnc1)c1ccccc1	-0.1	3.8	-16.9	-30.6	38.9*	-2.0
O=C(C[C@@H]1C[C@@H]2c3cc(NC(=O)c4cccnc4)ccc3O[C@@H]2[C@H](CO)O1)NC1CCCC1	.	.	.	.	-0.6	.
CCCOC(=O)C1=C(C)NC2=C(C(=O)CCC2)C1c1ccc(N(C)C)cc1 (stereo unspecified)	9.0	-1.3	1.8	90.7*	.	-0.4
O=C/C=C/c1ccc(-c2ccccc2)cc1	.	.	.	.	14.7	.
